Measured values taken from PubChem BioAssay AID588651 (The Scripps Research Institute Molecular Screening Center, 2011).
Calls of active or inactive are those of the source. No stated cut-off is given here; in the data, active means inhibition above about 65%; inactive means the rest.

The molecules below were run on Antitargets (assay: Fam108b inhibitors and proteome off-target selectivity – biochemical, gel-based ABPP, recombinant soluble Fam108b, HTS hits, complex proteome, late-stage follow-up (AID 588651;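 further: Fam108b spiked into mouse brain membrane proteome; tested at 20 µM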)). Details: FP-rhodamine labeling in proteome.
In the case of `C[n+]1c(-c2ccccc2)c2cc(N)ccc2c2ccc(N)cc21`, the outcome is reported as “inactive”. For `NC(Cc1cc(O)c(O)cc1O)C(=O)O` (stereo not drawn), the outcome was “inactive”. `Cc1ccccc1N1C(=O)/C(=C/c2ccco2)C(=O)NC1=S` was tested, and the outcome was “inactive”.
